Epigenetic reg = derepresses silenced GFP reporter in murine cells; murine LDR cells, GFP reporter derepression, 30 h; Potency, µM (titrated, usually from 53.9 µM), for the others: top-dose GFP activation, actives largely listed as activators; 280,000 tested, 0.2% active; active = well fitted activation curve with a large enough effect; inconclusive = small, poorly fitted or top-dose-only effect; also: potency is read from the fitted curve at half-maximal effect; % of control where 0% means no effect; nearly all actives have a fitted effect of over 60% in size
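Derepression of a silenced CMV-GFP reporter in murine LDR cells is scored by enumerating GFP-positive cells with a laser-scanning microplate cytometer after 30 hours of treatment at 37 C.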
D1 agonist = activates the human D1 dopamine receptor; HEK293 T-REx D1 cells, calcium flux, agonist mode; AID 504660; 360,000 tested, 1% active; activation, % at 2 µM; also: 0% is about no effect
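Agonism was scored from calcium flux recorded over 180 s (1 read/s) after pintool compound addition, following a 10-cycle baseline. Cells were inducible force-coupled HEK293 TREx D1, plated overnight at 30 C and loaded with no-wash calcium dye.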
D1 antag = blocks dopamine activation of the human D1 receptor | P21728 | HEK293 TREx D1 cells, calcium flux, dopamine EC80; active compounds read low | activity change, negative = inhibition, % at 10 µM | 360,000 tested, 3.2% active; in the data active = activity change below about -30%; also: % is scaled to controls: 0 for no effect and ±100 for the full control effect
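Kinetic fluorescence of a calcium dye serves as the read-out. D1-expressing Hek293 Trex cells, induced overnight at 30 C, are exposed to compound for 180 s before an EC80 dopamine addition, then read 180 s further.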
TRHR enhancer = allosterically enhances the human TRH receptor; P34981; TRHR cells, fluo-8 calcium fluorescence, EC20 TRH enhancement; enhancement, % at 2 µM; 360,000 tested, 0.66% active; in the data active = enhancement above about 30%; also: 0% is about no effect
Target sequence (P34981 whole entry, looked up): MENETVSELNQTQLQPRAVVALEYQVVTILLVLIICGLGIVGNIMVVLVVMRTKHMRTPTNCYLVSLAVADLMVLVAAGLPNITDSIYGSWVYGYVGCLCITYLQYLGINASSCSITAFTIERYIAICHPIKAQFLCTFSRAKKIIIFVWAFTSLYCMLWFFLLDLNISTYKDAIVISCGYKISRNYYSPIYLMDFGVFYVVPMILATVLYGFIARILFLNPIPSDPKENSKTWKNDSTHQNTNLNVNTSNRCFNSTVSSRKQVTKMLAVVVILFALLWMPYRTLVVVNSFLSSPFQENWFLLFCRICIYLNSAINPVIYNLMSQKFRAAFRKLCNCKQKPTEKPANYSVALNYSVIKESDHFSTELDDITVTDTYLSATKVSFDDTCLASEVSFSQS
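Enhancer read-out: after compound pinning and an initial kinetic agonist-mode read, an EC20 of TRH (10 nM final) was injected and fluo-8 calcium signal (Ex 480/Em 530) followed at 1 s/cycle for 100 cycles in TRHR-expressing cells.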
TRHR ag = TRH receptor (human) agonism; AID 493084; P34981; 360,000 tested, 0.18% active; activation, % at 2 µM; TRHR cells, calcium flux fluo-8, FDSS agonist mode; also: 0% is about no effect
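Steps: seed TRHR cells overnight; add fluo-8 no-wash Ca dye, RT 30 min–1.5 h; record 10 s baseline; pin-transfer compounds; monitor fluorescence 1 cycle/s for the agonist window. Calcium increases flag candidate agonists.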
D1 potentiator = enhances dopamine response at the human D1 receptor | P21728 | HEK293 TREx D1 cells, calcium flux, dopamine EC20 potentiation | potentiation, % at 10 µM | 360,000 tested, 0.036% active | AID 504651; in the data active = potentiation above about 30%; also: 0% is about no effect
* marks the source's active call; other numbers are inactive results; ? = inconclusive; . = no result given; ! = a repeat was not active; [ ] = another dose, or the depositor's remark. A selection: hits, their analogues and other compounds. The true share with any hit is near 4.6%. Rule as the data show it, unless noted: active = activation above about 30%; inactive = the rest.

SMILES	Epigenetic reg	D1 agonist	D1 antag	TRHR enhancer	TRHR ag	D1 potentiator
CC(=O)N1c2ccc(S(=O)(=O)N3CCCC(C(=O)NCc4ccccc4Cl)C3)cc2CC1C (centres undefined)	.	0.9	-10.8	5.6	0.1	-3.9
CCc1ccc(C(=O)c2cnc3ccc(F)cc3c2S(=O)(=O)c2ccccc2)cc1	-1.1%	2.4	-42.3*	-1.1	-0.5	-6.9
CC(C)c1nn2c(=O)cc(COC(=O)c3cccc(NC(=O)c4ccccc4F)c3)nc2s1	-3.5%	2.8	17.8	-1.2	-0.5	-0.8
Cc1cc(C(=O)OCC(=O)NC(=O)c2cccn2C)c2ccccc2n1	1.0%	45.0*	16.8	-9.5	-0.6	-4.5
CCOC(=O)C1CCN(C(=O)Cn2nc(CC)n3c(cc4occc43)c2=O)CC1	-3.7%	4.9	-33.4*	-6.7	0.1	2.0
CCCCN1C2CCCC1CC(NC(=O)c1cccc(Cl)c1)C2 (centres undefined)	.	0.6	-34.7*	3.8	0.5	-3.4
Cc1ccc(NC(=O)N2CCc3cc(S(=O)(=O)N4CCC(C)CC4)ccc32)cc1	-3.4%	3.8	-7.2	0.2	-2.0	-2.3
CN1CCN(C(=O)c2ccc(CSc3ccc(Cl)cc3)cc2)CC1	0.0%	18.1	-30.2*	-6.1	0.5	-9.3
O=C(CSc1nc2c(sc3ccccc32)c(=O)n1CCCC(=O)NC1CCCC1)Nc1ccc(F)cc1	0.0%	3.1	-2.0	5.0	0.0	5.5
NC(=O)N/N=C/c1coc2ccc3ccccc3c2c1=O	1.0%	0.6	-71.3*	-3.1	-0.2	-10.8
CCc1ccc(/C=C2/Sc3ccccc3N(CC(=O)NCCCN3CCOCC3)C2=O)cc1	.	8.6	-52.4*	7.9	5.0	-6.0
C/C(=N\NS(=O)(=O)c1ccccc1)c1ccccc1	-0.1%	1.2	2.0	3.6	0.1	-0.5
CC(=O)c1cccc(NC(=O)Cn2nc(C(F)(F)F)c3c2CCC3)c1	1.9%	4.4	-7.0	0.2	-0.6	-9.2
O=C1/C(=C\c2ccc(O)c(O)c2)SC(=S)N1Cc1ccccc1	.	77.5*	-4.1	-1.6	-0.9	4.8
COc1ccc(N2CCN(c3ncnc4c3nc3n4CCCCC3)CC2)cc1	-1.2%	9.3	-35.1*	0.5	-0.5	-4.5
C/C(=N\Nc1ccc([N+](=O)[O-])cc1)c1ccc(N2CCOCC2)cc1	5.2%	38.9*	-0.6	3.7	19.2	-1.7
CC(=O)NCC(=O)OCC(=O)Nc1ccc(C(C)=O)cc1	7.8%	5.3	-30.8*	13.0	-0.8	4.5
CC1CCCCN1S(=O)(=O)c1ccc2[nH]c(=O)cc(C(=O)NCCc3ccc(Cl)cc3)c2c1 (centres undefined)	0.1%	3.6	26.0	-2.3	0.1	1.1
COc1cccc(N2C(=O)CSC23C(=O)N(CC(=O)Nc2cccc(Cl)c2)c2ccccc23)c1 (centres undefined)	-0.4%	1.8	-0.4	-5.9	0.2	-3.9
CN(C)c1cccc(/C=C(\C#N)c2ccccc2)c1	4.8%	-0.6	-32.1*	16.5	-0.7	-0.1
Cc1csc2c(N3CCN(S(=O)(=O)c4ccc(Cl)cc4)CC3)ncnc12	0.1%	3.6	-34.8*	1.6	0.1	-3.4
Cc1nc2c(Cl)cccc2c2c1CC(CBr)O2 (centres undefined)	.	1.0	-31.1*	-5.8	-0.6	-2.2
CC(C)(C)OC(=O)Cc1nnc(-c2nc3ccccc3[nH]2)o1	.	2.0	-32.8*	-0.8	1.8	4.0
CC(C)Cc1nnc(NC(=O)Cc2ccc([N+](=O)[O-])cc2)s1	2.1%	31.2*	-5.3	7.5	3.3	14.2
O=C(Nc1ccc(F)cc1)OCCOc1ccc(Br)cc1	0.1%	6.6	-55.0*	-5.3	-0.5	2.5
SMILES	Epigenetic reg	D1 agonist	D1 antag	TRHR enhancer	TRHR ag	D1 potentiator
CCc1ccccc1NC(=O)N1CCN(Cc2nc3ccc(C)cc3o2)CC1	0.7%	-1.3	-4.0	4.0	-0.1	0.1
CCCN1C(=O)/C(=C\C=C2/Sc3ccccc3N2CCO)SC1=S	?	30.2*	2.3	-2.3	13.9	-5.4
CCOC(=O)c1c(-c2ccc(OC)cc2)csc1/N=C/C1=C(O)CCCC1=O	?	36.7*	-11.4	27.2	10.1	-7.7
CCC(CC)C(=O)Nc1ccc(OCc2cc(=O)n3ccc(C)cc3n2)cc1	12.7%	-0.3	-5.4	-3.8	-0.1	-2.6
COc1cccc(OCCn2cc(/C=N/NC(=O)c3ccncc3)c3ccccc32)c1	-1.9%	3.1	-14.0	14.0	-0.4	-2.9
O=C1CS(=O)(=O)C2(C(=O)N(Cc3cccc(F)c3)c3ccccc32)N1c1ccccc1 (centres undefined)	2.5%	5.4	-1.4	10.3	-0.6	1.9
Cc1ccc(N=Nc2ccc(O)c3ncccc23)cc1C	-2.6%	36.2*	-15.7	7.1	0.1	-5.0
Cc1ccc(C)c(S(=O)(=O)c2nnn3c2nc(NC2CCCC2)c2sccc23)c1	-0.9%	1.6	-24.3	-8.3	0.1	-4.8
CCCCOc1ccc(C(=O)NCC(=O)N2CC(C)OC(C)C2)cc1 (centres undefined)	.	3.0	-2.1	-1.5	0.2	1.4
COc1ccc(C2C(C(C)=O)=C(C)N=c3s/c(=C\c4cc(C)n(C)c4C)c(=O)n32)c(OC)c1 (centres undefined)	?	121.3*	-12.7	9.6	53.4*	-6.5
COc1cccc(NC(CNS(=O)(=O)c2ccc(Cl)cc2)c2ccccc2)c1 (centres undefined)	5.6%	9.3	-34.2*	7.0	-1.4	-3.0
COc1ccc(NC(=O)/C(C#N)=C/c2c(C)nn(-c3ccc(F)cc3)c2Cl)cc1OC	0.0%	1.1	-32.2*	8.0	-0.3	-16.7
Cc1ccc(C)c(S(=O)(=O)n2nc(C)c(S(=O)(=O)N3CCCCCC3)c2C)c1	-1.7%	0.9	-17.1	-1.0	-0.2	1.9
O=C(Nc1cccc(Cl)c1)c1cc2c(=O)[nH]c3ccccc3c2s1	?	-1.5	-16.8	-6.0	2.1	6.3
CN(C)CCNc1ccc(Cl)cc1[N+](=O)[O-]	0.0%	5.8	-14.8	0.2	0.5	1.6
CN(C)c1ccc(/C=C(\C#N)c2nc3ccccc3c(=O)[nH]2)cc1	6.31µM*	96.9*	-26.7	-0.9	37.6*	5.8
CCCCn1c(CNC(=O)CCC)nc2ccccc21	0.0%	-1.0	-33.6*	2.7	-0.5	1.2
CC(C)COc1ccc(C(=O)N2CCCCC2CCN2CCCCC2)cc1 (centres undefined)	9.2%	1.0	13.4	-0.8	0.0	-1.1
O=C(Nc1c(Cl)cccc1Cl)c1cc(-c2ccc3c(c2)OCO3)on1	0.0%	6.7	-17.3	-3.8	1.7	-1.1
CSC1=C(C#N)C(c2ccccc2)C(C(C)=O)=C(C)N1 (centres undefined)	0.0%	0.4	3.8	9.9	-0.3	4.4

Screening data as filed in PubChem BioAssay.
